# Measured values published in ChEMBL document CHEMBL2218924, “A broad activity screen in support of a chemogenomic map for kinase signalling research and drug discovery” (Biochem J, 2013).
# Tests used:
# [1] = target: T1, Ephrin type-A receptor 3 (Homo sapiens) (UniProt P29320); details: at 10 µM
# T1 sequence (whole entry): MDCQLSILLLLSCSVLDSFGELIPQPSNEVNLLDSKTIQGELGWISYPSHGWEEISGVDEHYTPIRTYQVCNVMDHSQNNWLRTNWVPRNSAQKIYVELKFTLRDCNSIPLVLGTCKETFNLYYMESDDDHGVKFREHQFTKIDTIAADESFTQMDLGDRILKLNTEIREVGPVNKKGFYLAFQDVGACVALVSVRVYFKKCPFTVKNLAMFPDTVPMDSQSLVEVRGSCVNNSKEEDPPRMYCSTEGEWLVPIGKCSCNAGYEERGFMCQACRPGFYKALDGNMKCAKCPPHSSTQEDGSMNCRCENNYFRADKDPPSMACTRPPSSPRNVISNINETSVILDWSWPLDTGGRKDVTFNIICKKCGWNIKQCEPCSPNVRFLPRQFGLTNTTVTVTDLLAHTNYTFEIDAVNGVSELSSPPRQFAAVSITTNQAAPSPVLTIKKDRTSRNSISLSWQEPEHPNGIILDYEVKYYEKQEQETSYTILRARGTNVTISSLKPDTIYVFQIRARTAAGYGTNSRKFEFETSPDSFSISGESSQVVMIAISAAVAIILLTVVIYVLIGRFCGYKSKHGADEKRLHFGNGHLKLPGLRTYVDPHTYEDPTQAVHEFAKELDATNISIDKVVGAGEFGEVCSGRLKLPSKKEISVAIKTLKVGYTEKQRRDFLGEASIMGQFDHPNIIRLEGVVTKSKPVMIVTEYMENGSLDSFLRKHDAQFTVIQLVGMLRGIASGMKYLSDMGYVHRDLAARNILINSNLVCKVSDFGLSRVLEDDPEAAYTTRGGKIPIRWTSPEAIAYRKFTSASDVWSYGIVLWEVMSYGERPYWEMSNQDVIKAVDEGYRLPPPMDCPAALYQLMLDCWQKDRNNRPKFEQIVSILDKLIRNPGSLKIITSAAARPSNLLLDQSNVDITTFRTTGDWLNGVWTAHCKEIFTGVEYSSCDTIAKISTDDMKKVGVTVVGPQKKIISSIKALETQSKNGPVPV
# [2] = target: Ephrin type-A receptor 4 (Homo sapiens) (UniProt P54764); details: at 1 µM
# [3] = target: Ephrin type-A receptor 4 (Homo sapiens) (UniProt P54764); details: at 10 µM
# [4] = target: Ephrin type-A receptor 5 (Homo sapiens) (UniProt P54756); details: at 1 µM
# [5] = target: Ephrin type-A receptor 5 (Homo sapiens) (UniProt P54756); details: at 10 µM
# [6] = target: Ephrin type-A receptor 7 (Homo sapiens) (UniProt Q15375); details: at 1 µM
# [7] = target: Ephrin type-A receptor 7 (Homo sapiens) (UniProt Q15375); details: at 10 µM
# [8] = target: T2, Ephrin type-A receptor 8 (Homo sapiens) (UniProt P29322); details: at 1 µM
# T2 sequence (whole entry): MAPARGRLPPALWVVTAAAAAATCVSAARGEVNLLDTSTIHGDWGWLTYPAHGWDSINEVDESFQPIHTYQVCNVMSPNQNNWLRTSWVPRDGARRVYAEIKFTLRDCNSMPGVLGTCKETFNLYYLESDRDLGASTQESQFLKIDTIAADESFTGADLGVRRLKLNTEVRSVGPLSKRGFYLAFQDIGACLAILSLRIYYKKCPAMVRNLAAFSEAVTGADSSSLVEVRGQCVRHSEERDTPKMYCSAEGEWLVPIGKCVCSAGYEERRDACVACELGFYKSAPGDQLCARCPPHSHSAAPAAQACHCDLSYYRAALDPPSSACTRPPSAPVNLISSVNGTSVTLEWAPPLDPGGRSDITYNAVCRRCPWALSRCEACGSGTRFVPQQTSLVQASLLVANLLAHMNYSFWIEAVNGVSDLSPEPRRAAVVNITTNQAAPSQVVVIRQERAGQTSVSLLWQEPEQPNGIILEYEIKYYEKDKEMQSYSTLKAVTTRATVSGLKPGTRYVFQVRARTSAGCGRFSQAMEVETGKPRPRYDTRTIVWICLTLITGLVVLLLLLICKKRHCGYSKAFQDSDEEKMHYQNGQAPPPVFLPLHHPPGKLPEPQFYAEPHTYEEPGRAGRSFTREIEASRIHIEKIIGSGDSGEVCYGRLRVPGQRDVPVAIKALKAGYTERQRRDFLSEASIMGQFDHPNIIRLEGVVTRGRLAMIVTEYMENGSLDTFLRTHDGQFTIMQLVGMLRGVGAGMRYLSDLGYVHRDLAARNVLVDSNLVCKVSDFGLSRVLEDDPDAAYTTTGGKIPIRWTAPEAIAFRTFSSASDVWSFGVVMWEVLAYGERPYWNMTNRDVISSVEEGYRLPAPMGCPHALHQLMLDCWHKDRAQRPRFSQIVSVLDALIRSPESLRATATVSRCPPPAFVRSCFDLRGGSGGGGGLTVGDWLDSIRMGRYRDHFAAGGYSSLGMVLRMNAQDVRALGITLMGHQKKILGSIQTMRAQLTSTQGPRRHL
# [9] = target: T2, Ephrin type-A receptor 8 (Homo sapiens); details: at 10 µM
# [10] = target: T3, Ephrin type-B receptor 1 (Homo sapiens) (UniProt P54762); details: at 1 µM
# T3 sequence (whole entry): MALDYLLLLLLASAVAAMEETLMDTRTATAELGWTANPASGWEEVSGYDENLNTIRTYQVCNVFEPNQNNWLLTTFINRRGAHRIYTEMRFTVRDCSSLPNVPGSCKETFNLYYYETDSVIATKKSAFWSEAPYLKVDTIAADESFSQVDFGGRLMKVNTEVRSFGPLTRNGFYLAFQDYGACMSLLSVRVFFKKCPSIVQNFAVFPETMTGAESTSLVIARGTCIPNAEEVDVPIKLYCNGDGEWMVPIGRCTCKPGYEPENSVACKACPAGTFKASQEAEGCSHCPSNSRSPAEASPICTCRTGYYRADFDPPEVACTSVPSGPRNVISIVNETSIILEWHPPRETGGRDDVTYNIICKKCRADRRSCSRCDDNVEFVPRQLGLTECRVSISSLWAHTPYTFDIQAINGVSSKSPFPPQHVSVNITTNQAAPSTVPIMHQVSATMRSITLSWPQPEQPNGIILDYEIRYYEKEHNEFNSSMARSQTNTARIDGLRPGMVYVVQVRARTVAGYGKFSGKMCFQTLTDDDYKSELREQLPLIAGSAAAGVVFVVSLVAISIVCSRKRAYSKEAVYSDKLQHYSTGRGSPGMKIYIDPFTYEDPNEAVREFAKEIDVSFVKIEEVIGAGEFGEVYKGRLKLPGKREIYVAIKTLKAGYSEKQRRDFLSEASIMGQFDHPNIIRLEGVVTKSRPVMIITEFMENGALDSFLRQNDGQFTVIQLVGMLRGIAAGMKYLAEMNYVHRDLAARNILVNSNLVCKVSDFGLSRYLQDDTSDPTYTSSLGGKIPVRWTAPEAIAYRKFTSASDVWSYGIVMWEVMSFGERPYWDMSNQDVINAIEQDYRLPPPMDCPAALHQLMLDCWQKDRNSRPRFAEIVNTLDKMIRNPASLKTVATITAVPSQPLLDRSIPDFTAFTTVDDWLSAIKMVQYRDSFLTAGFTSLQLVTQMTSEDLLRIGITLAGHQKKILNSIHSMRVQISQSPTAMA
# Ephrin type-A receptor 7 (Homo sapiens), sequence (Q15375 28-998 limits assumed): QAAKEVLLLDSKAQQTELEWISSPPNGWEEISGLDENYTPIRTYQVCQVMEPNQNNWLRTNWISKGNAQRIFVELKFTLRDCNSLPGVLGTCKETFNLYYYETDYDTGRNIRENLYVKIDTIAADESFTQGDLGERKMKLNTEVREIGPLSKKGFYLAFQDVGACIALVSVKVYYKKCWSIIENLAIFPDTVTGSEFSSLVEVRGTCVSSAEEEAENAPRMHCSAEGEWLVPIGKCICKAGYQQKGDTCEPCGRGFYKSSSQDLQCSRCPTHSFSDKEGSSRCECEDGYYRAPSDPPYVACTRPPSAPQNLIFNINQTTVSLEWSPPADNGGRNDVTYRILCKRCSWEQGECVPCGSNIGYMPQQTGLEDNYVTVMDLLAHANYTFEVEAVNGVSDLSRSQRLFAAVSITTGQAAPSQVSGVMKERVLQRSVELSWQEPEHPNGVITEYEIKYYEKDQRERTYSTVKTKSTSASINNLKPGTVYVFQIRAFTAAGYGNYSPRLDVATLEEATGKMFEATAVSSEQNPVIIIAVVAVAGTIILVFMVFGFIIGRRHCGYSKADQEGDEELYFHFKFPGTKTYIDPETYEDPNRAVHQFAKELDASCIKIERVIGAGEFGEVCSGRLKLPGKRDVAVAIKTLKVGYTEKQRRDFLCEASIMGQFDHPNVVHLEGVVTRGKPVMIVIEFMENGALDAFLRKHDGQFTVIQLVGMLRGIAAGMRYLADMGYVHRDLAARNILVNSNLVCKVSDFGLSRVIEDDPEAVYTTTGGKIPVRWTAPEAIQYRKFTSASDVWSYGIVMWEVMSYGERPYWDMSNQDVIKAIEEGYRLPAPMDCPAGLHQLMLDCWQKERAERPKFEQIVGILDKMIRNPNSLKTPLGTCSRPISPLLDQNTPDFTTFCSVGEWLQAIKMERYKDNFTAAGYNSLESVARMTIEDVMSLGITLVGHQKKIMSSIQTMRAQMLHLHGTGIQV
# Ephrin type-A receptor 4 (Homo sapiens), sequence (P54764 whole entry): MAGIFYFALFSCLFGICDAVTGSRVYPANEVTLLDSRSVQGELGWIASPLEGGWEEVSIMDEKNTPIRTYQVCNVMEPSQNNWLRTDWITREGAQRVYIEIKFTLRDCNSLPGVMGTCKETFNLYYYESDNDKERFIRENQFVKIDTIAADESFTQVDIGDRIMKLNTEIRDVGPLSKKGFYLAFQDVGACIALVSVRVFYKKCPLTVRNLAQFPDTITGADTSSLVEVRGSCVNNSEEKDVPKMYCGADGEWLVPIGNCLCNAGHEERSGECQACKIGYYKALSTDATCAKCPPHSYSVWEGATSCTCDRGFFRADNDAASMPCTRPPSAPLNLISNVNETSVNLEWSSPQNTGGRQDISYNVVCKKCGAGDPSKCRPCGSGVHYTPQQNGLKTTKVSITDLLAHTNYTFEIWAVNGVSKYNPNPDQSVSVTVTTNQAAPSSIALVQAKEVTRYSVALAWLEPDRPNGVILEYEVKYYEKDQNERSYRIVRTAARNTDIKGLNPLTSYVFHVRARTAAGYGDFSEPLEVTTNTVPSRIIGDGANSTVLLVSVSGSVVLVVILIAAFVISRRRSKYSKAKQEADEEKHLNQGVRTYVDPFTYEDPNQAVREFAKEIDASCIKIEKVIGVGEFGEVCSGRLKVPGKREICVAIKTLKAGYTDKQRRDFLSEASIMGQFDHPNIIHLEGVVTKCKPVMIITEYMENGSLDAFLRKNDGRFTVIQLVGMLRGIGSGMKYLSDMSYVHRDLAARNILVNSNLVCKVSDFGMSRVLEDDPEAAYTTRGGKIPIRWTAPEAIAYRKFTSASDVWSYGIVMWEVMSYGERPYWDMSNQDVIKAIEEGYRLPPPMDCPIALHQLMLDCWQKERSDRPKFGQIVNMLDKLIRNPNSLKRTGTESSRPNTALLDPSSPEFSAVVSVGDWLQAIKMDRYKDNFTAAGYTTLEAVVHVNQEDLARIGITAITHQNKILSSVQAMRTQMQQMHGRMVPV
# Ephrin type-A receptor 5 (Homo sapiens), sequence (P54756 whole entry): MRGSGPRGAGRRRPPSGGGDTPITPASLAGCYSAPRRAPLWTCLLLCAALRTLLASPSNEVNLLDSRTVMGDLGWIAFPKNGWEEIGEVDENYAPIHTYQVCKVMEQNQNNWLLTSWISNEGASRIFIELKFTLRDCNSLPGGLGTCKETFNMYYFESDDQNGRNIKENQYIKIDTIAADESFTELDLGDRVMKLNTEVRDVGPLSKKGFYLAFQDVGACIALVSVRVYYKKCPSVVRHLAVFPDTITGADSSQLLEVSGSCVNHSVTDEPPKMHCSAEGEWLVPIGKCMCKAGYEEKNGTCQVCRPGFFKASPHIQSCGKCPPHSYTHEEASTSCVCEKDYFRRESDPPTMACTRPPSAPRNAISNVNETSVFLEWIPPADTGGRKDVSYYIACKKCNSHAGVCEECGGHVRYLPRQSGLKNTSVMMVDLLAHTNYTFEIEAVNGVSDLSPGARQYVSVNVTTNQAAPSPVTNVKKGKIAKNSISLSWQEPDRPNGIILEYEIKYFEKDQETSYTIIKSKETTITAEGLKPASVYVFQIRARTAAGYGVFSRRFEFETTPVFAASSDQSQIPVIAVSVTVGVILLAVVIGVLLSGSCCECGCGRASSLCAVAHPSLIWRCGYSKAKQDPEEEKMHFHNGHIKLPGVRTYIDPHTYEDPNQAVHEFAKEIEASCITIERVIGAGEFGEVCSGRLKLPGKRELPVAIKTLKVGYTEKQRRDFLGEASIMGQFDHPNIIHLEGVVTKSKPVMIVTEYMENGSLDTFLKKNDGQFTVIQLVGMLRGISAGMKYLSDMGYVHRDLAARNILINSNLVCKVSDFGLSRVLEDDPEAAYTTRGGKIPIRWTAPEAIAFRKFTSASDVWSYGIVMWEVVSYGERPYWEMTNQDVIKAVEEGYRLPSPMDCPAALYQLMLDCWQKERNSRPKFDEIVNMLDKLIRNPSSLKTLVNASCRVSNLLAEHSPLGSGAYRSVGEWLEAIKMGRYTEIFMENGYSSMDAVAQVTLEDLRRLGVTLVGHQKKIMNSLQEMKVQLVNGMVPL
smiles,measurement,setting,value
Cn1cc(/C=C2\C(=O)Nc3ccc(S(N)(=O)=O)cc32)c2ccccc21,residual activity,[1],13%
same,residual activity,[2],96%
same,residual activity,[3],89%
same,residual activity,[4],54%
same,residual activity,[5],53%
same,residual activity,[6],32%
same,residual activity,[7],9%
same,residual activity,[8],88%
same,residual activity,[9],54%
same,residual activity,[10],66%
